These results are taken from PubChem BioAssay (NCI).

Where “and” joins values, the source holds several entries; their conditions need not be identical. Equal entries are not always repeated. The panel holds about 83,000 compounds, 20% with a hit somewhere; the sample as a whole holds those more often.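 Treatment: one concentration, 48 hours, 96-well format. Scoring: percent growth, with anything below 10 considered active.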 Calls of active or inactive are those of the source.

In the test the test system is MDA-MB-468 breast. Put plainly: NCI-60 one-dose screen, 48 h (100 = growth as untreated, 0 = no growth, -100 = all killed). Particulars: 10 µM unless noted.
Take `O=C(Nc1cccc2cccnc12)c1cc(C(=O)c2ccc(Cl)cc2)n2ccc(-c3ccncc3)cc12`: the growth is 108% (inactive). With `Nc1nc(-c2cc3c(cc2Cl)NC(=O)/C3=C/c2ccc(Cl)cc2)cs1`, the growth is -14% (active).

With `O=C(O)c1cccc(Br)c1`, the growth is 104% (inactive) and 101% (inactive).

On to `Cc1cc2cc3cc(C)c(N(C)C)cc3nc2cc1N(C)C`, for which the growth was 23.9% (inactive). With `COc1cc(C[C@H]2COc3cc(O)cc(O)c3C2=O)ccc1O` the figure was 26.2% (inactive).

Regarding `O=C(O)Cc1cccc2ccccc12`, the growth is 121% (inactive). As for `Cc1[nH]c(C(=O)Nc2ccc(C(=O)NCC3CCNCC3)cc2OC(C)C)c(Cl)c1Cl`, the figure is 21.5% (inactive); as for `O=C(O)CC1Cc2ccccc2C1C(=O)O` (configuration not stated), 106% (inactive).

Regarding `N#CC(C#N)=C/C=C/c1cccc([N+](=O)[O-])c1`, the growth is -56.4% (active) and -30.4% (active).

Consider `COc1cccc(/C(C#N)=C/c2nc3c(N4CCOCC4)nc(Cl)nc3n2C)c1`, for which the growth was -63% (active). As for `Cc1[nH]c(C(=O)Nc2ccc(C(N)=O)cc2NC(C)C)c(Cl)c1Cl`, the figure is 83.7% (inactive); as for `COc1ccc(Oc2nc(Nc3ccc(N4CCOCC4)cc3)ncc2NC(=O)Nc2cccc(OC)c2)cc1`, 90.1% (inactive). As for `COc1cc2ncnc(Nc3ccc(F)c(Cl)c3)c2cc1NC(=O)/C=C/CN1CCCCC1`, the figure is -82.2% (active); as for `COc1cc(/C=N/NC(=O)c2ccc(-n3cc(-c4ccccc4)nn3)cc2)cc(OC)c1OC`, 31.6% (inactive). With `CCSCC1CC(O)(c2ccccc2)CC(c2ccc(F)cc2)O1` (configuration not stated) the figure was 8.89% (active); with `O=C(CN1CCN(c2cc3c(cc2F)c(=O)c(C(=O)O)cn3C2CC2)CC1)Nc1ccc(C(=O)/C=C/c2ccc(Cl)cc2)cc1`, 95.1% (inactive). With `CC(C)CCN(CCCNc1c2c(nc3cc(Cl)ccc13)CCCC2)CCC(C)C`, the growth was 22.6% (inactive).

As to `CC(C)(C)CC(N)=O`, the growth is 101% (inactive). Consider `COc1cc(NCC(C)(O)CN(CC(C)C)CC(C)C)c2nc(C)ccc2c1` (configuration not stated), for which the growth is -11.4% (active). With `O=C(Nc1ccc(S(=O)(=O)NC2CCCCCC2)cc1)C(c1ccccc1)S(=O)(=O)c1ccc(F)cc1` (configuration not stated) the figure was -14.5% (active); with `CCOC(=O)C(=O)CC(=O)c1ccccc1`, 96.9% (inactive); with `CCOC(=O)c1c(C)oc2ncnc(Nc3ccc(NC(=O)Nc4ccc(CC)cc4)cc3)c12`, 128% (inactive). Regarding `Cc1ccc(C(=O)NN2C(=O)CSC2c2cccc([N+](=O)[O-])c2)cn1` (configuration not stated), the growth is 105% (inactive). Turning to `CCOC(=O)c1cc(/C(=N\O)c2cc(OC)c(OC)c(OC)c2)n2cc(C)cc(C)c12`, the growth was 15.8% (inactive). With `Cc1cc(Nc2nc(N3CCOCC3)nc3ccccc23)n[nH]1` the figure was 55.9% (inactive).

On to `CS(=O)(=O)c1ccc(C(=O)N/N=C/c2cccc3ccccc23)cc1`, for which the growth is 74.2% (inactive). For `O=C(NC1CCOCC1)c1ccc2c(c1)CN(c1ncc(Cc3cccc(-n4cccn4)c3)s1)CC2`, the growth is 41.4% (inactive).

`COc1ccc(N)c(N)c1`: the growth was 84% (inactive). On to `C/C(=N\NC(=O)/C=C/CC(=O)O)c1nnn(-c2ccc([N+](=O)[O-])cc2)c1C`, for which the growth was 99.8% (inactive). Turning to `CCCCCCCC(=O)SCC/C=C/[C@@H]1CC(=O)NCc2cccc(n2)C2=N[C@@](C)(CS2)C(=O)N[C@@H](C(C)C)C(=O)O1`, the growth is 12.4% (inactive). With `COc1ccc(-c2ccc(NC(=O)Nc3ccc(Cl)c(C(F)(F)F)c3)c(C)n2)cc1` the figure was 38.5% (inactive); with `COc1cc2c(c(OC)c1OC)CCC(c1cccc(C(=O)Nc3ccc(Br)cc3)c1)O2` (configuration not stated), 38.2% (inactive). As for `C=C1C(=O)O[C@H]2[C@H]1CC/C(COC(=O)NCc1[nH]nc3ccccc13)=C\CC[C@@]1(C)O[C@@H]21`, the growth was 20.4% (inactive).

Turning to `C=C(C)[C@@H]1CC[C@]2(C(=O)N3CCN(C)CC3)CC[C@]3(C)[C@H](CC[C@@H]4[C@@]5(C)C/C(=C/c6ccc(C(F)(F)F)cc6)C(=O)C(C)(C)[C@@H]5CC[C@]43C)[C@@H]12`, the growth is 107% (inactive). As for `COc1ccc(/C(C#N)=C/c2nc3c(N4CCOCC4)nc(Cl)nc3n2C)cc1OC`, the figure is -20.9% (active); as for `O=C1[C@H]2Cc3c([nH]c4ccccc34)[C@@H](c3c(Cl)cccc3Cl)N2C(=O)CN1C1CCN(CC2CCCCC2)CC1`, 80.5% (inactive).

As to `CC(/C=N/NC(N)=S)Cc1ccc(C(C)C)cc1` (configuration not stated), the growth was 42.1% (inactive).
